Experiment [1] deals with Atrial natriuretic peptide receptor 2 (Homo sapiens) (UniProt P20594). The experiment in a line: Natriuretic polypeptide receptor (hNpr2) antagonism - Pilot subtype selectivity assay (AID 1347050; calls by dose curve). The essentials: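 cGMP-sensor HEK293/hNpr2 cells; 2% GloSensor reagent 2 h RT; compounds 30 min; baseline luminescence read; 1 nM hNppC agonist 20 min RT; final luminescence read by CCD camera. Antagonism = reduced post-agonist signal.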

Experiment [2] can be described thus: NS1 protein of Zika virus - qHTS assay to identify small molecule inhibitors in human HEK 293 cells (AID 1347053). Further: series mostly up to about 46 µM; nearly all actives have a fitted effect of over 55% in size. The gist of the method:
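HEK 293; 20 h pre-culture, 37 C/5% CO2; cpd 1 h pre-infection; ZIKV MR766, MOI = 0.5, 24 h, 37 C; TR-FRET NS1 readout (two anti-NS1 Abs); norm. to no-virus vs infected.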
A general note: Quantitative high-throughput screening tests each substance at several concentrations.

Experiment [3] has as its target T1, Tyrosine-protein phosphatase non-receptor type substrate 1 (Homo sapiens) + Leukocyte surface antigen CD47 (Homo sapiens) (UniProt P78324+Q08722). The experiment in a line: CD47-SIRPalpha protein protein interaction - LANCE assay qHTS validation (AID 1347057; active means well fitted curve in the direction sought with a large enough effect in the signal ratio, with a control signal flat, not every such curve was filed as active; the % refers to the signal ratio; further: series mostly up to about 38 µM). The essentials:
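First, His-tagged CD47 and Eu-labelled anti-His antibody met the compound for 30 min; next, site-specifically biotinylated SIRPalpha was added for 30 min; finally streptavidin-APC was added before reading the TR-FRET ratio.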
(Time-resolved FRET reads energy transfer from a long-lived donor to a nearby acceptor.)

The target in experiment [4] is T1, Tyrosine-protein phosphatase non-receptor type substrate 1 (Homo sapiens) + Leukocyte surface antigen CD47 (Homo sapiens). The experiment is described as follows: CD47-SIRPalpha protein protein interaction - Alpha assay qHTS validation (AID 1347059).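 Further: bead proximity luminescence from CD47 binding SIRPalpha after compound preincubation with SIRPalpha.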 Further: potency means the concentration at half of the fitted maximal effect. The essentials: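 Soluble extracellular domains: Avi-tag biotinylated SIRPalpha (25 nM) preincubated 30 min RT with compound, then 6His-CD47 (12.5 nM) 30 min; Ni-NTA acceptor and streptavidin donor beads (10 ug/mL) 30 min, AlphaScreen read. PBS pH 7.4, 0.05% IGEPAL.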

Experiment [5] concerns the target Parathyroid hormone/parathyroid hormone-related peptide receptor (Homo sapiens) (UniProt Q03431). The experiment is described as follows: qHTS for PTHR1 Agonists: Optimization Screen against the NCGC LOPAC library (AID 1347079).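 Further: GloSensor cAMP luminescence in HEK-293 GP2 cells expressing human PTHR1 with IBMX.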 The essentials: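 Compounds were tested across a qHTS titration. PTHR1-expressing GP2 cells report cAMP rises via GloSensor luminescence after 1 hr compound exposure at 37C with IBMX present.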

Experiment [6] can be described thus: qHTS of pediatric cancer cell lines to identify multiple opportunities for drug repurposing: Primary screen for TC32 cells (AID 1347089). Further: nearly all actives have a fitted effect of over 60% in size. The gist of the method: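 TC32 cells, 500-1,000/well in growth medium, compound-treated 48 h at 37 °C; viability from CellTiter-Glo luminescence. Primary screen: MIPE 11-point (0.78 nM–46 µM final), NPC 8-point (0.59 nM–46 µM final); confirmatory at 11-point dilutions.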

Experiment [7] is described as follows: qHTS of pediatric cancer cell lines to identify multiple opportunities for drug repurposing: Primary screen for DAOY cells (AID 1347090). Further: series mostly up to about 46 µM; nearly all actives have a fitted effect of over 55% in size. The essentials: (§1)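 Eight- or eleven-point concentration series, 48 h treatment at 37 degrees C in growth media; readout CellTiter-Glo luminescence. Potency and efficacy were taken from the concentration-response curves.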

The nature of experiment [8]: qHTS of pediatric cancer cell lines to identify multiple opportunities for drug repurposing: Primary screen for SJ-GBM2 cells (AID 1347091). The gist of the method: as §1
The nature of experiment [9]: qHTS of pediatric cancer cell lines to identify multiple opportunities for drug repurposing: Primary screen for A673 cells (AID 1347092). Further: nearly all actives have a fitted effect of over 45% in size. The essentials: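 A673 cells (500-1,000 cells/well) were treated 48 hours at 37 degrees C with compounds at 11-point (0.78 nM to 46 µM) or 8-point (0.59 nM to 46 µM) dilutions. Viability read by CellTiter-Glo luminescence; concentration-response curves fitted.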

Experiment [10] is described as follows: qHTS of pediatric cancer cell lines to identify multiple opportunities for drug repurposing: Primary screen for SK-N-MC cells (AID 1347093). Further: series mostly up to about 46 µM. The gist of the method: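 Metabolically active cells were quantified by ATP-dependent luminescence (CellTiter-Glo, 15 min at room temperature) following 48 h treatment. Cells had been plated at 500-1,000 per well and settled for 5 h beforehand.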

Experiment [11] in a line: qHTS of pediatric cancer cell lines to identify multiple opportunities for drug repurposing: Primary screen for BT-37 cells (AID 1347094). Further: series mostly up to about 57 µM. The gist of the method:
(§2)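 Readout: CellTiter-Glo luminescence, 48 h treatment. Controls DMSO (neutral) and bortezomib 2.3 µM final (positive). Potency and efficacy taken from primary-screen concentration-response curves.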

Experiment [12] is described as follows: qHTS of pediatric cancer cell lines to identify multiple opportunities for drug repurposing: Primary screen for NB-EBc1 cells (AID 1347095). The essentials:
as §2

Experiment [13] can be described thus: qHTS of pediatric cancer cell lines to identify multiple opportunities for drug repurposing: Primary screen for U-2 OS cells (AID 1347096). Further: nearly all actives have a fitted effect of over 50% in size. The essentials: (§3)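 Cells (500-1,000/well) in growth media were settled 5 h at 37 degrees C, then given compounds for 48 h. Viability was read as CellTiter-Glo luminescence. Primary runs used MIPE at 11 points (0.78 nM-46 µM) and NPC at 8 points (0.59 nM-46 µM); follow-ups used 11 points.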

Experiment [14] can be described thus: qHTS of pediatric cancer cell lines to identify multiple opportunities for drug repurposing: Primary screen for Saos-2 cells (AID 1347097). Further: nearly all actives have a fitted effect of over 40% in size. The essentials: as §2
Experiment [15] in a line: qHTS of pediatric cancer cell lines to identify multiple opportunities for drug repurposing: Primary screen for SK-N-SH cells (AID 1347098). Further: nearly all actives have a fitted effect of over 65% in size. The gist of the method: (§4)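 Cells (500-1,000/well) rested 5 h, then received compounds for 48 h; metabolically active cells were measured by CellTiter-Glo luminescence. Final concentrations spanned up to 46 µM (MIPE, 11-point) or 0.59 nM-46 µM (NPC, 8-point) in primary screens, 11-point in follow-ups.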

The nature of experiment [16]: qHTS of pediatric cancer cell lines to identify multiple opportunities for drug repurposing: Primary screen for NB1643 cells (AID 1347099). Further: nearly all actives have a fitted effect of over 50% in size. The gist of the method:
as §2

A short description of experiment [17]: qHTS of pediatric cancer cell lines to identify multiple opportunities for drug repurposing: Primary screen for LAN-5 cells (AID 1347100). The essentials: as §3
Experiment [18] is described as follows: qHTS of pediatric cancer cell lines to identify multiple opportunities for drug repurposing: Primary screen for BT-12 cells (AID 1347101). Further: nearly all actives have a fitted effect of over 25% in size. The gist of the method:
as §4

Experiment [19] is described as follows: qHTS of pediatric cancer cell lines to identify multiple opportunities for drug repurposing: Primary screen for Rh18 cells (AID 1347102). Further: nearly all actives have a fitted effect of over 65% in size. The gist of the method:
as §3

The nature of experiment [20]: qHTS of pediatric cancer cell lines to identify multiple opportunities for drug repurposing: Primary screen for OHS-50 cells (AID 1347103). Further: nearly all actives have a fitted effect of over 40% in size. The gist of the method: as §4

Inconclusive results are not listed. The source made the active and inactive calls. Unless noted, the call rests on the fitted dose curve; in most records, active means well fitted curve in the direction sought with a large enough effect; inconclusive means small, poorly fitted or top-dose-only effect, or another doubt; inactive means no such curve, though single readings can be large; an effect the other way counts as inactive or inconclusive.

Chain of Parathyroid hormone/parathyroid hormone-related peptide receptor (Homo sapiens) (Q03431 whole entry, looked up): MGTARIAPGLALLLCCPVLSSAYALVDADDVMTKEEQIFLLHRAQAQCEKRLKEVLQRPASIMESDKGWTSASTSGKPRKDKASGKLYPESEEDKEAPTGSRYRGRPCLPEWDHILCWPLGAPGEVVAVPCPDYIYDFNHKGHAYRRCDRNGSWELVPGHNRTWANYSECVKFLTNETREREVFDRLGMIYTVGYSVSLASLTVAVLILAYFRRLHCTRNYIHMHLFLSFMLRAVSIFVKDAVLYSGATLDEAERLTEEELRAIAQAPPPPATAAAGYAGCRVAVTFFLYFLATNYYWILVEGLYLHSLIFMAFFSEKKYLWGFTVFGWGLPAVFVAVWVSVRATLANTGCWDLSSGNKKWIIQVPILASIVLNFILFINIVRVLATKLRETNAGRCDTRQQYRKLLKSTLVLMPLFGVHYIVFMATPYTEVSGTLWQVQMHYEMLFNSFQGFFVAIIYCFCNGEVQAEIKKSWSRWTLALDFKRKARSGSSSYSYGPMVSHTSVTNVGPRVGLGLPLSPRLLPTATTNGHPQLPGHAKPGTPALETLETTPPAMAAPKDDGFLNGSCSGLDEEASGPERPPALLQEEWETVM
Chain of Atrial natriuretic peptide receptor 2 (Homo sapiens) (P20594 whole entry, looked up): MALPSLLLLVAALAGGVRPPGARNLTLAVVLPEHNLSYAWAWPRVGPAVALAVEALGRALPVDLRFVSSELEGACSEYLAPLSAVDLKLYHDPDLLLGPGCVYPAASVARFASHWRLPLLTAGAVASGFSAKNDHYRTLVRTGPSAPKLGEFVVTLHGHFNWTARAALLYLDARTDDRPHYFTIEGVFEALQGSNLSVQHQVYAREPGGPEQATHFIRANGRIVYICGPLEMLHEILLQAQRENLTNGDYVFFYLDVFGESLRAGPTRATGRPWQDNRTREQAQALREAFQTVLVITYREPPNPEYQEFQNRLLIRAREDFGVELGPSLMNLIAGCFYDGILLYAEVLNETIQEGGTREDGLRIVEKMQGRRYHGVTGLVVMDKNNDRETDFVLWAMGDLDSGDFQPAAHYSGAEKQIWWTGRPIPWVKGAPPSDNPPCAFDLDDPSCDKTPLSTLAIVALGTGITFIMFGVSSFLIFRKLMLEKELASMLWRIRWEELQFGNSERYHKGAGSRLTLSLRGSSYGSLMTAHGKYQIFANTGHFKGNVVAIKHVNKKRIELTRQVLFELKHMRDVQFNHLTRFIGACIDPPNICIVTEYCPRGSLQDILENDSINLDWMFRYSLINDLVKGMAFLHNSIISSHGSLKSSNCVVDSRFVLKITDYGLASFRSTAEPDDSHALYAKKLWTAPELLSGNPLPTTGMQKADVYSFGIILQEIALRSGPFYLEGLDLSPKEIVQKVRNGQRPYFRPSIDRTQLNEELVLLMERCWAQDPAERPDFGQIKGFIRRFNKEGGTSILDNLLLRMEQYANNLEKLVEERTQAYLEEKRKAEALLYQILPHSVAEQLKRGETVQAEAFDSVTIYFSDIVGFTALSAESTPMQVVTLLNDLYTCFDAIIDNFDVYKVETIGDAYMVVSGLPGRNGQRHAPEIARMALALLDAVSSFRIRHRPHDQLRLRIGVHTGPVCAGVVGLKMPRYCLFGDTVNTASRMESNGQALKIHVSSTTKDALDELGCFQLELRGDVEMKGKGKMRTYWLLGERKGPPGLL
T1 sequence (P78324 whole entry, looked up): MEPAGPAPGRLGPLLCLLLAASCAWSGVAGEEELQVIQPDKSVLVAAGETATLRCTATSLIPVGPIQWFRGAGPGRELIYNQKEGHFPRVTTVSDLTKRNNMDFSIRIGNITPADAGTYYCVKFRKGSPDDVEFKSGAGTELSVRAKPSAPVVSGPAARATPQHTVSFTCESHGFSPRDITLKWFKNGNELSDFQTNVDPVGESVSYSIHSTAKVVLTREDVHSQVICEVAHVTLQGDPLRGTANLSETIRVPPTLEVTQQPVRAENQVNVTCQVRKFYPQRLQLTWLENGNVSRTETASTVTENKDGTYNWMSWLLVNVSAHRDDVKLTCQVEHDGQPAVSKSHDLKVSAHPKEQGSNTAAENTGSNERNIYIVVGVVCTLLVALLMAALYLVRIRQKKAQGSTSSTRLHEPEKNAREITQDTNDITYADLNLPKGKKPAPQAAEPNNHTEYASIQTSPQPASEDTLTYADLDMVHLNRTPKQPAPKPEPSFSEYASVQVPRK
T1 sequence (Q08722 whole entry, looked up): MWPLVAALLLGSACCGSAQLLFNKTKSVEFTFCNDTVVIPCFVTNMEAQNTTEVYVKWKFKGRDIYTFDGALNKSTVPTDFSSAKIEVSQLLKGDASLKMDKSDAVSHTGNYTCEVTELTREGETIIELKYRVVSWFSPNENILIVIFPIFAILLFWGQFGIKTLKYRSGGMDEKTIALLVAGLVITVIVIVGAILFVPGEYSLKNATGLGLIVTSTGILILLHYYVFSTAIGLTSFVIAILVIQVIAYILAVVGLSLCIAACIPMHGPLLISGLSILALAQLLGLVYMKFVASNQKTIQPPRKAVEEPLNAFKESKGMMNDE

Regarding `Cc1nn(-c2ccccc2)c(C)c1/C=N/N1CCN(Cc2ccccc2)CC1`, the Potency result in [1], in experiment [2] and in [4] was “inactive” throughout. Besides, the result in experiment [3] and in [5] was inactive.
For the compound `N[C@@H](Cn1ccc(=O)c(O)c1)C(=O)O`, the Potency entry in [1] and in experiment [2] was “inactive” in each case. For the same compound, the Potency in experiment [4] is 58.5 nM (active). For the same compound, the call in experiment [5] was inactive.
For the compound `CCOC(=O)O[C@]1(C(=O)OCCl)CC[C@H]2[C@@H]3CCC4=CC(=O)C=C[C@]4(C)[C@H]3[C@@H](O)C[C@@]21C`, the Potency result in experiment [2], in experiment [6], in experiment [7], in experiment [8], in experiment [9] and in experiment [10] was “inactive” in each case. Further, the Potency entry in experiment [11], in experiment [12], in experiment [13], in experiment [14], in experiment [15] and in [16] was “inactive” throughout. Further, the Potency result in [17], in experiment [18], in [19] and in [20] was “inactive” in each case.
Turning to `COc1cccc2c1[C@@H]1CN(CCCCn3c(=O)[nH]c4c(sc5ncc(-c6ccccc6)nc54)c3=O)C[C@@H]1CO2`, the Potency result in experiment [1], in [2] and in experiment [4] was “inactive” in each case. The outcome in experiment [3] and in experiment [5] was inactive.
As for `O=C1Nc2cc(Cl)ccc2Oc2ccccc21`, the Potency result in experiment [2], in experiment [6], in experiment [7], in [8], in experiment [9] and in experiment [10] was “inactive” in each case. The Potency entry in experiment [11], in experiment [12], in [13], in [14], in experiment [15] and in experiment [16] was “inactive” throughout. The Potency entry in experiment [17], in experiment [18] and in experiment [19] was “inactive” in each case.
Take `COc1ccccc1N1CCN(CCN2C(=O)CC3(CCCC3)CC2=O)CC1`: the Potency result in experiment [1], in [2] and in experiment [4] was “inactive” each time. Also, the outcome in experiment [3] and in [5] was inactive.
In the case of `CCOC(=O)C(=O)CCc1ccccc1`, the Potency result in [2], in [6], in experiment [7], in [8], in experiment [9] and in experiment [10] was “inactive” in each case. For the same compound, the Potency result in [11], in [12], in experiment [13], in experiment [14], in [15] and in experiment [16] was “inactive” in each case. For the same compound, the Potency entry in experiment [17], in [18] and in experiment [19] was “inactive” in each case.
Regarding `CCC(=O)Oc1ccc2c(c1)CC[C@@H]1[C@@H]2CC[C@@]2(C)[C@H]1C[C@@H](OC(=O)CC)[C@@H]2OC(=O)CC`, the Potency result in [2], in experiment [6], in [7], in experiment [8], in experiment [9] and in [10] was “inactive” throughout. The Potency result in experiment [11], in [12], in [13], in experiment [14], in experiment [15] and in [16] was “inactive” in each case. Further, the Potency result in experiment [17], in experiment [18] and in experiment [19] was “inactive” in each case.
Regarding `N#Cc1cc(NC(=O)C(=O)O)c(Cl)c(NC(=O)C(=O)O)c1`, the Potency result in experiment [2], in experiment [6], in experiment [7], in experiment [8], in [9] and in [10] was “inactive” throughout. The Potency entry in experiment [11], in experiment [12], in experiment [13], in experiment [14], in experiment [15] and in experiment [16] was “inactive” each time. Also, the Potency entry in [17], in experiment [18] and in [19] was “inactive” throughout.
In the case of `Cn1cnc2c(NCc3ccccc3)nc(NCCO)nc21`, the Potency result in [1], in [2] and in experiment [4] was “inactive” throughout. Further, the result in experiment [3] and in experiment [5] was inactive.
As to `Cc1ccc(C(C)OC(=O)C2(C)CCC(C(=O)O)C2(C)C)cc1` (configuration not stated), the Potency entry in experiment [2], in [6], in experiment [7], in experiment [8], in experiment [9] and in experiment [10] was “inactive” in each case. In addition, the Potency entry in experiment [11], in [12], in [13], in experiment [14], in experiment [15] and in experiment [16] was “inactive” each time. In addition, the Potency entry in experiment [17], in [18] and in experiment [19] was “inactive” throughout.
With `O=S(=O)(O)c1ccc2nc(-c3ccccc3)[nH]c2c1`, the Potency result in experiment [2] and in [6] was “inactive” in each case.

(Values after PubChem BioAssay (NCATS).)
